Compound activity from PubChem.
In the library only some 3% were active in any assay of this set; here they are far more common.
p53null 39C tox = selectivity test: cytotoxicity in p53 null cells, nonpermissive temperature; H1299 p53-null (neo) cells, 39C, ATPlite viability, 24 h; Potency, µM (series often up to 46.1 µM), for the others: at the highest dose activity, negative = cell killing, most hits filed as cytotoxic; 55,000 tested, 0.97% active;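 note: potency is the fitted concentration of half-maximal effect; 0% = DMSO only and -100% = full killing by 100 µM tamoxifen; nearly all actives have a fitted effect of over 50% in size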
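Temperature-shift cytotoxicity format: compound titrations on p53-null or A138V-expressing H1299 cells held 24 hr at 39C, cell ATP then measured, AC50 from Hill model.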
p53null 32C kill = selectivity test: cytotoxicity in p53 null cells, permissive temperature | H1299-neo p53 null cells, ATP luminescence, 24 h, 32C | Potency, µM (top dose mostly 46.1 µM), for inactives: top-dose activity change, negative = cytotoxicity, hits mostly cytotoxic | 55,000 tested, 0.62% active;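 note: potency is the fitted concentration of half-maximal effect; 0% = DMSO only and -100% = full killing by 100 µM tamoxifen; nearly all actives have a fitted effect of over 55% in size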
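Cells lacking p53 (H1299-neo) are plated at 600 per well and allowed to settle overnight at 37C. Test compounds (up to 46 uM) are added and held 24 hours at 32C, then ATP is quantified by luminescence.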
mTORC1 inh = reduces mTORC1 signaling in Tsc2 and p53 null MEF cells; 44,000 tested, 0.78% active; Potency, µM (doses to about 38.3 µM), for the others: at the highest dose activity change, negative = inhibition, most hits filed as inhibitors; AID 493208; Tsc2-/- p53-/- MEF, phospho-rpS6 immunofluorescence/PI, 24 h;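 note: potency is the fitted concentration of half-maximal effect; plate controls were DMSO for no effect and rapamycin for full effect; nearly all actives have a fitted effect of over 50% in size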
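Immunofluorescence of rpS6 phosphorylation in Tsc2-/-, p53-/- MEFs after 24 h compound exposure, normalized to propidium iodide signal. Activity is expressed as % positive cells, thresholded with 7.5 nM rapamycin.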
PMP22 txn prim = modulators of PMP22 gene transcription in S16 Schwann cells | S16 Pmp22-F2sN Schwann cells, FLuc/NLuc coincidence luminescence, 24 h | Potency, µM (series often up to 57.5 µM), without a hit: at the highest dose activity change, negative = inhibition, actives largely listed as inhibitors | 43,000 tested, 2% active; active = clear falling dose curves in both reporters; inconclusive = both reporters move, but less clearly or upward; inactive = either reporter flat; the % is the NLuc reporter signal; note: potency is the fitted concentration of half-maximal effect; % is set by controls: 0 for no effect and ±100 for the full control effect
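S16 Schwann cells carrying FLuc/NLuc coincidence reporter in the Pmp22 3' UTR treated with compound 24 h at 37C; FLuc then NLuc luminescence read sequentially by dual-luciferase reagents.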
OvCa metastasis = ovarian cancer metastasis inhibition, 3D TME model; Potency, µM (doses to about 45.8 µM), for inactives: top-dose activity change, negative = inhibition, actives largely listed as inhibitors; 46,000 tested, 0.1% active; SKOV3ip1-GFP adhesion/invasion on 3D omental model, fluorescence; AID 1963576;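 note: potency is the fitted concentration of half-maximal effect; plate controls were DMSO wells for no effect and tomatine positive control wells for full effect; nearly all actives have a fitted effect of over 65% in size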
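A 3D layer of primary human omental fibroblasts, mesothelial cells, fibronectin and collagen I, grown 48 hr, received SKOV3ip1-GFP cells in serum-free medium plus compounds at 0.36-46 umol/L. After 2 hr RT and 16 hr 37 C, fixed adherent GFP cells were counted; normalized to DMSO and tomatine.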
S16 viability = toxic to S16 Pmp22-F2sN Schwann cells; S16 Pmp22-F2sN Schwann cells viability, CellTiter-Glo, 24 h; Potency, µM (highest dose often 57.5 µM), without a hit: at the highest dose activity change, negative = cytotoxicity, hits mostly cytotoxic; 43,000 tested, 0.48% active; note: potency is the fitted concentration of half-maximal effect; % is set by controls: 0 for no effect and ±100 for the full control effect; nearly all actives have a fitted effect of over 65% in size
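S16 Schwann cells carrying the Pmp22-F2sN reporter, seeded in 1536-well format, were exposed to library compounds for 24 h at 37C. Viability was read as CellTiter-Glo luminescence after 15 min at room temperature.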
NLuc sat counter = counter-screen for PMP22 expression modulators: NanoLuc inhibition, saturating substrate; shares compounds with PMP22 txn prim; Secreted NLuc enzyme (filtered S16 cell medium), Nano-Glo luminescence; Potency, µM (titrated, usually from 57.5 µM), inactives show at the top dose activity change, negative = inhibition, most hits filed as inhibitors; 690 tested, 4% active; note: potency is the fitted concentration of half-maximal effect; % is set by controls: 0 for no effect and ±100 for the full control effect
NLuc Km counter = counter-screen for PMP22 expression modulators: NanoLuc inhibition at Km; shares compounds with PMP22 txn prim; secreted NLuc enzyme, coelenterazine luminescence, Km conditions; Potency, µM (top dose mostly 57.5 µM), without a hit: top-dose activity change, negative = inhibition, actives largely listed as inhibitors; 690 tested, 5% active; AID 1508639; note: potency is the fitted concentration of half-maximal effect; % is set by controls: 0 for no effect and ±100 for the full control effect
FLuc ctr PMP22 = counter-screen for PMP22 expression modulators: firefly luciferase inhibition; shares compounds with PMP22 txn prim; purified P. pyralis FLuc, luminescence, 10 min; Potency, µM (top dose mostly 57.5 µM), inactives show at the highest dose activity, negative = inhibition, actives largely listed as inhibitors; 690 tested, under 10 active; AID 1508640; note: % of control where 0% means no effect
Target sequence (P08659 whole entry, looked up): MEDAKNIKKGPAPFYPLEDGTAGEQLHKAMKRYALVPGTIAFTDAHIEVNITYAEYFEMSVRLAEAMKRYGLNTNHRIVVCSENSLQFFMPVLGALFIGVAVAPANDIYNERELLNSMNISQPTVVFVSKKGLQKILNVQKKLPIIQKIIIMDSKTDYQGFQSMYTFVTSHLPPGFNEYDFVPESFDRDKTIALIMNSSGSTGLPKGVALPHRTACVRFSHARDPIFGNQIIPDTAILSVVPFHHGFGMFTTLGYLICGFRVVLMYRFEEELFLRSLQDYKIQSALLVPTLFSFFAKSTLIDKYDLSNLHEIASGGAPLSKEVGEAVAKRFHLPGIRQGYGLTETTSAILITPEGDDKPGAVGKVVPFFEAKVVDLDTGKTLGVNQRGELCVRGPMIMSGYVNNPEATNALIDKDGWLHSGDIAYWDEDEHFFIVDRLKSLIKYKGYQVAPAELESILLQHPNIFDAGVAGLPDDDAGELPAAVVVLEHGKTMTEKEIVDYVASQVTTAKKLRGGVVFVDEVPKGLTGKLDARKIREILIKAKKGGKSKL
S16 viab conf = confirmation of cytotoxicity in S16 Pmp22-F2sN Schwann cells (luciferase reporters placed in the Pmp22 gene); S16 Schwann cells viability, CellTiter-Glo ATP luminescence, 24 h; shares compounds with PMP22 txn prim; 690 tested, 7% active; Potency, µM (highest dose often 57.5 µM), for inactives: at the top dose activity change, negative = viability loss, actives largely listed as cytotoxic; AID 1508641; note: potency is the fitted concentration of half-maximal effect; % is set by controls: 0 for no effect and ±100 for the full control effect
PMP22 txn cnf = PMP22 transcription modulation, confirmatory | shares compounds with PMP22 txn prim | Potency, µM (titrated, usually from 57.5 µM), inactives show top-dose activity change, negative = inhibition, most hits filed as inhibitors | 690 tested, 22% active | S16 Schwann cells Pmp22-F2sN, dual luciferase, 24 h; active = clear falling dose curves in both reporters; inconclusive = both reporters move, but less clearly or upward; inactive = either reporter flat; the % is the FLuc reporter signal; note: potency is the fitted concentration of half-maximal effect
PMP22 prot conf = confirmation of modulators of rat PMP22 protein expression; shares compounds with PMP22 txn prim; S16 Schwann cells Pmp22-HiBiT, luminescence, 48 h; Potency, µM (doses to about 27.9 µM), for the others: top-dose activity change, negative = inhibition, most hits filed as inhibitors; 95 tested, under 10 active
Target sequence (P25094 whole entry, looked up): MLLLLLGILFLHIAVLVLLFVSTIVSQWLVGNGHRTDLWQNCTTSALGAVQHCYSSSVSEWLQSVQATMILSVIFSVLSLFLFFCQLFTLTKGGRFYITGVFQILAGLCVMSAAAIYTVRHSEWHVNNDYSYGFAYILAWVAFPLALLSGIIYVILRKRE
* hit, by the source's call; i = inactive; u = inconclusive; x = no result shown. Unless noted, calls come from the whole dose curve; as a rule, active = well fitted curve in the direction sought with a large enough effect; inconclusive = small, poorly fitted or top-dose-only effect, or another doubt; inactive = no such curve, though single readings can be large; an effect the other way counts as inactive or inconclusive.

SMILES	p53null 39C tox	p53null 32C kill	mTORC1 inh	PMP22 txn prim	OvCa metastasis	S16 viability	NLuc sat counter	NLuc Km counter	FLuc ctr PMP22	S16 viab conf	PMP22 txn cnf	others
Cc1cc(S(=O)(=O)NCC(c2ccco2)S(=O)(=O)c2ccccc2)ccc1F (centres undefined)	23.7%	-0.2%	-4.3%	-26.6%	i	u	x	x	x	x	x
CCC(C)NC(=O)c1cn(CC)c2ccc(S(=O)(=O)N3CCc4ccccc4C3)cc2c1=O (centres undefined)	-14.2%	-7.4%	0.7%	16.8µM*	i	-20.1%	-5.1%	5.0%	3.7%	-23.2%	-40.9%
CCOC(=O)c1c(C)c(-c2ccccc2)n(CC(=O)Nc2cccc(C)c2C)c1C	-12.7%	-4.8%	0.8%	u	i	9.8%	x	x	x	x	x
O=C(c1cc2ccc3cccnc3c2[nH]1)N1CCN(c2ccc(Cl)cc2)CC1	-14.8%	-10.5%	2.2%	-4.7%	-1.3%	-4.6%	x	x	x	x	x
Nc1ncnc2c1nc(Cl)n2[C@@H]1O[C@H](CO)[C@@H](O)[C@@H]1O	x	x	x	x	-10.8%	x	x	x	x	x	x
COc1ccc(OC)c(NC(=O)Cn2c(=O)c3cccn3c3ccccc32)c1	108.5%	25.4%	9.3%	u	13.7%	-2.4%	u	u	0.8%	-8.1%	-31.8%
COc1cccc(NS(=O)(=O)c2cc(-c3cnc(C4CC4)o3)ccc2C)c1	u	-13.4%	-9.7%	8.53µM*	i	u	u	15.3µM*	6.8%	-6.7%	2.89µM*
O=C(Cn1c(-c2cccs2)cc2cc(F)ccc21)NCCCN1CCN(c2ccc(F)cc2)CC1	2.5%	-3.9%	-6.1%	u	0.4%	0.2%	x	x	x	x	x	PMP22 prot conf=2.7%
CCc1ccccc1NC(=O)c1ccc2nc(C(C)C)oc2c1	10.8%	2.4%	-9.4%	16.8µM*	u	u	u	u	-5.5%	-13.9%	-8.9%
O=C(NCC(c1cccnc1)N1CCc2ccccc2C1)C(=O)Nc1ccccc1 (centres undefined)	-9.7%	1.9%	3.5%	-106.1%	7.1%	-8.6%	x	x	x	x	x
Cc1ccccc1CNC(=O)C(=O)NCC(c1cccs1)S(=O)(=O)c1ccc(Cl)cc1 (centres undefined)	3.6%	2.6%	1.6%	15µM*	8.5%	0.1%	-13.8%	-16.7%	4.3%	10.0%	-23.8%
CC(C)=CCCC(C)=CCCC(C)=CCCC(C)=CCCC(C)=CCCC(C)=CCCC(C)=CCCC(C)=CCCC(C)=CCO	x	x	x	x	10.0%	x	x	x	x	x	x
CCn1c(=N)n(CC(O)COc2ccccc2)c2ccccc21 (centres undefined)	14.7%	-7.8%	-2.6%	u	i	10.2%	x	x	x	x	x
CCn1cc(C(=O)NC(C)c2ccccc2)c(=O)c2cc(S(=O)(=O)N3CCc4ccccc4C3)ccc21 (centres undefined)	-13.3%	14.1%	10.9%	u	i	-3.3%	x	x	x	x	x
Cc1cc(C)c(NS(=O)(=O)c2cc(-c3cnc(C4CC4)o3)ccc2C)c(C)c1	-6.4%	0.8%	29.9%	-5.5%	u	2.9%	x	x	x	x	x
CC(C)C[C@H](NC(=O)CNC(=O)c1cc(Cl)ccc1Cl)B1OC(=O)CC(CC(=O)O)(C(=O)O)O1 (some centres undefined)	x	x	x	x	8.5%	x	x	x	x	x	x
CC(=O)N1c2ccc(S(=O)(=O)NCC3CCC(C(=O)Nc4cc(C)ccc4C)CC3)cc2CC1C (centres undefined)	-8.1%	0.9%	-20.3%	u	-21.9%	u	-15.5%	2.3%	4.0%	-24.3%	-47.2%
O=C(Nc1ccccc1C(F)(F)F)N1CCN(c2ccc3nnc(-c4ccc(F)cc4)n3n2)CC1	15.1%	26.8%	-2.0%	16µM*	-18.8%	-6.8%	-18.0%	-3.7%	-8.7%	-9.8%	u
CC(C)C[C@@H](C(=O)N[C@H](C(=O)OC1CCCC1)c1ccccc1)[C@H](O)C(=O)NO	x	x	x	x	8.2%	x	x	x	x	x	x
CCOC(=O)c1ccc(N2C(=O)c3[nH]nc(-c4ccc(C)cc4)c3C2c2ccc(O)c(OCC)c2)cc1 (centres undefined)	27.8%	26.9%	0.6%	12.7µM*	0.3%	-20.2%	-11.7%	-13.3%	-2.8%	u	u	PMP22 prot conf=-17.1%
Cc1cc(C)c(NS(=O)(=O)c2ccc(-c3coc(C)n3)cc2)c(C)c1	3.9%	0.5%	-8.1%	-8.2%	-5.3%	3.0%	x	x	x	x	x
CCCC(=O)Nc1nnc(SCc2cc(=O)c3ccc(C)cc3[nH]2)s1	2.4%	-0.3%	u	6.77µM*	-19.4%	-22.2%	u	u	-12.2%	-22.9%	u
C[C@@H](NCc1cc2ccccc2[nH]1)c1cccc2ccccc12	x	x	x	x	-24.3%	x	x	x	x	x	x
CCC(=O)N1CCc2cc(Br)cc(S(=O)(=O)N3CCC(C(=O)NC(C)(C)C)CC3)c21	-24.2%	6.1%	-0.6%	-34.0%	i	16.7%	-16.7%	-3.2%	-12.1%	-1.6%	-6.1%
Cc1c(C(=O)OCCOc2ccccc2)[nH]c2c1C(=O)CC(c1ccccc1)C2 (centres undefined)	u	14.7%	u	u	-3.7%	u	x	x	x	x	x
COc1cc(C(=O)Nc2c(C(=O)Nc3ccccc3F)oc3ccccc23)cc(OC)c1OC	-11.8%	4.1%	-8.4%	16.8µM*	i	1.4%	-2.8%	-3.8%	u	-2.1%	u
Cc1nn(Cc2ccc(Cl)cc2Cl)c(C)c1NC(=O)C1C2CCC(O2)C1C(=O)O (centres undefined)	-0.3%	-6.1%	x	x	x	x	x	x	x	x	x
